Measured values as given in PubChem BioAssay AID488789 (Broad Institute, 2010).
Measured potencies and affinities stand elsewhere. Results filed as inconclusive are left out. Activity calls are given as the source filed them.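 The calls were made as follows: active = samples whose fitted half-maximal inhibition concentration is no more than ten times the top valid dose tested; inconclusive = flat response between -70 and -30, or invalid curve fit; inactive = flat within 30 of zero, potency above limit, or signal rising.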

These molecules were tested against Trypsin (Sus scrofa) (UniProt P00761) (assay: trypsin protease activity blockade – biochemical, quenched peptide fluorescence, cherry-pick, selectivity assay for Rce1 protease inhibitor project, dose response (AID 488789;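 also: more negative means stronger trypsin inhibition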)). Details: porcine trypsin, quenched peptide cleavage fluorescence; series mostly up to 10 µM.
Trypsin (Sus scrofa), sequence (P00761 whole entry, looked up): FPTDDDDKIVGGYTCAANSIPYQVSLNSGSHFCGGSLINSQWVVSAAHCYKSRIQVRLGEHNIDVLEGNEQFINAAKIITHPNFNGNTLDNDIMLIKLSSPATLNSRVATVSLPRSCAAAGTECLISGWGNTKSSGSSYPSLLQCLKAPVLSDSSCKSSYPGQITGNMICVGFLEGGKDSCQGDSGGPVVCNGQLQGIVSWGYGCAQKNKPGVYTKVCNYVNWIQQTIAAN

outcome, inactive:
COc1cccc(-c2csc(N3CCN(C(=O)NC45CC6CC(CC(C6)C4)C5)CC3)n2)c1
CC1(C)CC2CC(C)(CN2S(=O)(=O)c2ccc(N)cc2)C1 (configuration not stated)
c1cnn(Cc2cnc(N3CCOCC3)s2)c1
C/C=C(/C)C(=O)O[C@H]1[C@@H](O)c2c(ccc3ccc(=O)oc23)OC1(C)C
COCCNc1nc(N)c([N+](=O)[O-])c(N2CCCCCC2)n1
CN(C)CCN(C(=O)c1ccc2ccccc2c1)c1nc2ccc(Br)cc2s1
COc1ccccc1NC(=O)/C(=C\c1cccnc1)NC(=O)c1ccc(C)cc1
O=C(CCCn1c(=O)[nH]c2ccc(Br)cc2c1=O)NCc1ccc(Cl)cc1
O=C(N/N=C/C1CC=CCC1)c1ccc(O)cc1O (configuration not stated)
O=C(c1cn(-c2ccccc2)nc1-c1cccs1)N1CCN(c2ccccn2)CC1
COCCCNC(=S)NCCNc1nc2cc(C)cc(C)c2cc1C#N
O=C(Nc1ccc(F)cc1)Oc1ccccc1N1CCOCC1
CN1CCN(C(=O)c2ccc(-c3cccs3)s2)CC1
O=C(Nc1ccccc1N1CCOCC1)C1CCN(S(=O)(=O)c2ccc(F)cc2)CC1
Cc1cc(C)n(-c2nc3ccccc3c(=O)n2OCC(=O)N(C)C)n1
Cc1cccc(-c2nnc(SCc3ccc(C#N)cc3)n2Cc2ccco2)c1
CC(Cc1cccs1)NC(=O)Nc1ccc([N+](=O)[O-])cc1 (configuration not stated)
COc1cc(C(=O)OCC(=O)Nc2ccc(SC(F)F)cc2)cc(OC)c1OC
COc1ccc(Cn2c(N)c(S(=O)(=O)c3cccs3)c3nc4ccccc4nc32)cc1
CC(=O)Nc1ccc(Cl)cc1C1COC(=O)C1=N (configuration not stated)
CN(C)CC(C)(C)CNC(=S)NCc1ccc2c(c1)OCO2
CCCCCCCCCC[N+](C)(C)CC/C=C1/c2ccccc2Sc2ccc(Cl)cc21
COc1ccc(NS(=O)(=O)c2ccc3oc(=O)c4[nH]c(=O)c(=O)n(C)c4c3c2)cc1
Cc1cc(C)cc(N2CC(O)=C(c3nc4ccccc4c(=O)[nH]3)C2=N)c1
COc1ccc(C(=O)/C=C/c2ccc(OC)cc2OC)c(O)c1
CCNC(=S)NNC(=O)CCn1cc(C)cn1
CCOc1ccc(-c2c(C(=O)N/N=C/c3cccs3)nnn2-c2nonc2N)cc1
CCN(Cc1ccccc1)S(=O)(=O)c1ccc(C(=O)N(CCCN(C)C)c2nc3c(C)c(C)ccc3s2)cc1
Cc1cc(N2CCOCC2)n2cc(-c3ccccc3)nc2n1
CCn1nc(C)cc1C(=O)NC1CC(C)(C)Cc2c1cnn2-c1cccc(F)c1 (configuration not stated)
CC(C)CNC(=O)Nc1ccc(F)c(Cl)c1
COc1ccc(OC)c(/C=N/c2c(-c3ccc(O)c(OC)c3)nc3ccccn23)c1
N/C(Cc1ccc([N+](=O)[O-])cc1)=N\OC(=O)c1ccc2ccccc2c1
Cc1nn(CCC(=O)O)c2nc(-c3cccnc3)cc(C(F)(F)F)c12
COc1ccc(-c2oc3ncn(Cc4ccco4)c(=N)c3c2-c2ccc(OC)cc2)cc1
O=C(COc1ncnc2cc([N+](=O)[O-])ccc12)NC(=O)NC1CCCCC1
CCCCOc1ccc(-c2cc(C(F)(F)F)c(C#N)c(SCC(=O)O)n2)cc1
